PubChem BioAssay (NCI)
The panel holds about 83,000 compounds, 20% with a hit somewhere; the sample as a whole holds those more often.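 A percent growth of 40 corresponds to 60% growth inhibition; 0 means no net growth; -100 means all cells died. Active threshold: below 10.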 A number with no mark means an inactive call. Active and inactive are the calls of the source.

Tested on: HCT-116 colon
Assay: NCI-60 one-dose screen, 48 h (100 = growth as untreated, 0 = no growth, -100 = all killed)
Conditions: 10 µM unless noted

SMILES | growth
Brc1ccc2[nH]cc(-c3cncn3CCc3ccccc3)c2c1 | 43%
CN(CCN(C)c1ccc(C(=N)N)cc1)c1ccc(C(=N)N)cc1 | 104%
Nc1ccccc1NC(=O)c1ccc(-n2nc(-c3ccccc3)c3ccccc32)cc1 | 58.1%
CC(C)(C)c1cc(/C=N/NC(=O)c2ccccc2NC(=O)c2cccs2)c(O)c(C(C)(C)C)c1 | 9.85% (active)
CCCCCCCCO/N=C\c1c2c(O)c3c(O)c(C)c4c(c3c1O)C(=O)C(C)(O/C=C\C(OC)C(C)C(OC(C)=O)C(C)C(O)C(C)C(O)C(C)/C=C\C=C(\C)C(=O)N2)O4 (stereo not drawn) | 11.6%
O=C1CC(=O)OC(c2ccc([N+](=O)[O-])cc2)O1 | -68.8% (active)
CN1CCN(c2ccc(NC3=C(Cl)C(=O)c4ncccc4C3=O)cc2C(F)(F)F)CC1 | -57.3% (active)
O=C(c1nc2ccccc2[nH]1)C1C(c2ccc(Br)cc2)C2CC3CCCC[C@H]3N2[C@@]12C(=O)Nc1cc(Cl)ccc12 (stereo partly drawn) | 21.1%
N=C(N)c1ccc(OCCCCCCCCCCOc2ccc(C(=N)N)cc2)cc1 | -99.7% (active)
CNC(=O)c1cc(Cn2nc(C)c(NC(=O)Nc3ccc(Cl)c(C(F)(F)F)c3)c2C)ccn1 | 86.7%
O=S(=O)(Nc1ccc(-n2cnc3cc(-c4ccc(O)cc4)ccc32)cc1)c1ccccc1 | 90.3%
O=C(N/N=C/c1ccc(Oc2ccccc2)cc1)c1cnn2c1NC(c1ccccc1)C2 (stereo not drawn) | 32.2%
COc1cc(/C(C)=C(\c2ccc(Cl)cc2)c2ccc(OCCN3CCCC3)cc2)ccc1F | 39.2%
